Rows were chosen to be rich in hits. Some 4% of all compounds tested hit in one or more screens of this group.
AF4-AF9 inh – inhibitors of human MLL-AF4/AF9 interaction; AlphaScreen, biotin-AF4 peptide binding to FLAG-AF9; inhibition, % at 10 µM; 0.47% of 350,000 active; AID 651704;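 active = every replicate reaching a set inhibition limit, whatever the replicate mean, cut at about 25% in these data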;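 note: 0% = plate neutral control median and 100% = total signal loss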
RAD52 anneal inh – inhibitors of human RAD52 DNA annealing. P43351. recombinant RAD52 DNA annealing, FRET fluorescence. inhibition, % at 18.7 µM. 0.46% of 360,000 active. AID 651710;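 active = every replicate showing at least 50% inhibition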
Target sequence (P43351 whole entry, looked up): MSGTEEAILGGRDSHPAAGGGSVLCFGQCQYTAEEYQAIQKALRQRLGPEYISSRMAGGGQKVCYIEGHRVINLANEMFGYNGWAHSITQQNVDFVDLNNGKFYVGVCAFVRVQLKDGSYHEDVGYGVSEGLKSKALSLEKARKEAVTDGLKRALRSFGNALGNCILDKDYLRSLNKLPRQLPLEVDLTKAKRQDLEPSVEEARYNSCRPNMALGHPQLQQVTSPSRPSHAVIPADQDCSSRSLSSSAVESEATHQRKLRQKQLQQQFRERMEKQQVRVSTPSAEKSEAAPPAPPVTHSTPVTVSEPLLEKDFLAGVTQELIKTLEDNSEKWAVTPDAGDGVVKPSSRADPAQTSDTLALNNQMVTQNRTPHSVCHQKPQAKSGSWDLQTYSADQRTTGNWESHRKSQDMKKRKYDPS
ERAP1 HTS inh – inhibitors of human ERAP1 aminopeptidase. recombinant ERAP1, Leu-AMC fluorescence, 60 min. 0.15% of 340,000 active. inhibition, % at 10.7 µM. Q9NZ08;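 active = mean replicate inhibition of at least 30%, or all replicates individually reaching that 30% level; inactive = mean below 30% and not every replicate reaching it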;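 note: 0% = neutral control wells and 100% = L-leucinethiol positive control wells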
FGF22 binding – binders of recombinant human FGF22 by thermal shift | activity (Tm shift, normalised), % at 9.99 µM | AID 651658 | SYPRO orange fluorescence; percent of sucrose octasulfate shift, DMSO zero | 1.5% of 340,000 active | Q9HCT0;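 active = mean Tm shift, scaled 0 neutral to 100 positive control, at about 1.3% or above, every replicate too, limit read from the data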
Target sequence (Q9HCT0 whole entry, looked up): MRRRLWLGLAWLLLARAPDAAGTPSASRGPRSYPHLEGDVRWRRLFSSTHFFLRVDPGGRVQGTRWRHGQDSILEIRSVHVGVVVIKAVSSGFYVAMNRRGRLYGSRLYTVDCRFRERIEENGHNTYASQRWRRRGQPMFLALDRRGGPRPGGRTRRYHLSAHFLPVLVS
DENV2 CPE rescue – DENV2-induced cell death inhibition; DENV2-infected cells, cytopathic effect rescue, plate reader; CPE inhibition, % at 9.99 µM; 1.7% of 350,000 active; in the data active = CPE inhibition above about 20%, passing the limit was not always enough; tested in BHK-21 cells;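 note: 0% = median of neutral control wells and 100% = median of positive control wells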
The depositor's hits bear a star; ? = inconclusive; nt = no result shown.

SMILES	AF4-AF9 inh	RAD52 anneal inh	ERAP1 HTS inh	FGF22 binding	DENV2 CPE rescue
C[C@@H]1CN([C@@H](C)CO)C(=O)c2cc(-c3cccc(F)c3)cnc2O[C@@H]1CN(C)Cc1cccnc1	-4	-7	-2	nt	-6
O=C(C1CCCC1)N1CC(=O)N2[C@H](C1)[C@@H](c1ccc(C#CCc3ccccc3)cc1)[C@@H]2CO	1	-19	-2	nt	-5
Cc1ccc(-c2ccc([C@H]3[C@H](CO)N4CCCCN(S(=O)(=O)c5cccc(C)c5)C[C@@H]34)cc2)cc1	0	50*	-2	-1	-2
COc1ccc2c3c(n(C)c2c1)[C@H](CO)N(C(=O)C1CCOCC1)CC31CCN(Cc2cccc(F)c2)CC1	-2	14	0	0	-2
O=C(C[C@@H]1CC[C@H](NC(=O)Nc2ccccc2F)[C@@H](CO)O1)NCc1ccc(-c2ccccc2)cc1	-1	-5	1	0	9
COc1ccc(/C=C/C2=NN(Cc3ccccc3)C(=O)CC2)cc1	4	-12	-3	43*	-1
CCS(=O)(=O)Nc1ccc2c(c1)C(=O)N(C)[C@H]1CC[C@H](CC(=O)NC3CCCCC3)O[C@H]1CO2	1	5	-4	0	12
CO[C@H]1CN(C)C(=O)c2cc(NC(=O)CC(F)(F)F)ccc2OC[C@H](C)N(C(=O)C2CCCCC2)C[C@H]1C	-4	-47	-2	0	50*
Cc1nn(C)cc1NC(=O)C[C@H]1CC[C@H]2[C@H](COc3ccc(NC(=O)NC(C)C)cc3C(=O)N2C)O1	-1	4	-2	0	-5
Cc1ccc(-c2csc(NC(=O)C[n+]3cc(-c4ccc(C)cc4)n4c3CCC4)n2)cc1	?	26	17	0	-2
CN(C)C(=O)c1ccc(-c2ccc(C3[C@@H]4CN(C(=O)Cc5ccccc5)C[C@H]3N4)cc2)cc1 (stereo partly drawn)	-8	0	-1	nt	4
CCCC(=O)N1CC2(C1)CN(C(C)=O)[C@H](CO)c1c2c2ccc(OC)cc2n1C	-4	6	0	0	?
Cc1[nH]c2ccccc2c1CC(=O)Nc1ccc(N(C)c2cccnc2)c(-c2ccc(F)c(F)c2)c1	nt	-8	-1	0	84*
O=S1(=O)Cc2cc3ccccc3cc2C1	-4	-10	-2	43*	1
COc1ccc2c3c([nH]c2c1)[C@H](CO)N(C(=O)CN(C)C)CC31CN(Cc2ccncc2)C1	9	nt	nt	nt	5
C[C@H](CO)N1C[C@H](C)[C@@H](CN(C)S(=O)(=O)c2ccc(Cl)cc2)Oc2c(NC(=O)c3nc4ccccc4s3)cccc2C1=O	0	-1	1	0	25*
C[C@@H]1CCCCO[C@@H](CN(C)S(C)(=O)=O)[C@H](C)CN([C@@H](C)CO)C(=O)c2cc(NS(=O)(=O)c3ccc(Cl)cc3)ccc2O1	-1	-3	-2	0	84*
C/C=C/c1cnc2c(c1)C(=O)N([C@@H](C)CO)C[C@@H](C)[C@@H](CN(C)Cc1ccccc1)O2	-5	-2	0	0	-3
CCOC(=O)C1CCN(C(=O)c2c(-c3ccccc3)noc2C)CC1	-1	-15	0	43*	2
O=C(NCCN1CCCC1)[C@H]1[C@H](CO)[C@H]2Cn3c(cccc3=O)[C@@H]1N2C(=O)NC1CCCC1	-3	-5	-43	nt	23*
CC=Cc1ccc2n(c1=O)C[C@H]1[C@H](CO)[C@@H](C(=O)NCc3ccccn3)N(CCC)[C@@H]21 (mixture of isomers)	nt	-123	nt	nt	0
COc1ccc(C)cc1NC(=O)c1cnc2scc(C)n2c1=O	1	-7	4	0	?
CCCC#Cc1ccc2c(c1)O[C@@H](CN(C)CC1CCCC1)[C@H](C)CN([C@H](C)CO)S2(=O)=O	6	-5	0	0	60*
C[C@H](CO)N1C[C@H](C)[C@@H](CN(C)C(=O)CN2CCOCC2)Oc2ncc(/C=C/c3ccccc3)cc2C1=O	-1	-3	1	0	-3
C[C@@H]1CN([C@@H](C)CO)C(=O)c2cc(NC(=O)c3ccccc3)ccc2O[C@@H](C)CCCCO[C@@H]1CN(C)Cc1ccccc1	nt	nt	nt	0	35*
SMILES	AF4-AF9 inh	RAD52 anneal inh	ERAP1 HTS inh	FGF22 binding	DENV2 CPE rescue
NS(=O)(=O)c1ccc(N2C(=O)C3CC=CCC3C2=O)cc1 (stereo not drawn)	-1	-10	-1	44*	-12
O=S(=O)(N[C@H]1CC[C@@H](CCn2cc(-c3cccc(F)c3)nn2)O[C@@H]1CO)c1ccc(Cl)cc1	0	-10	-2	0	-6
CC(C)=N/N=c1\scc(C)n1Cc1ccco1	-3	-12	1	43*	-1
Cc1ccccc1S(=O)(=O)NCC[C@@H]1CC[C@@H](NC(=O)C2CCCCC2)[C@@H](CO)O1	-2	-9	0	0	27*
Cc1noc(C)c1NC(=O)N(C)C[C@@H]1Oc2c(NC(=O)Nc3cccc4ccccc34)cccc2C(=O)N([C@@H](C)CO)C[C@H]1C	0	6	0	0	7
Nc1[nH]c(C(=O)c2ccc(Br)cc2)c(-c2ccccc2Br)c1C(=O)NCCc1c[nH]c2ccccc12	2	-17	0	44*	-9
O=C(NNc1nc2c(F)cc(F)cc2s1)c1ccccc1	-2	7	-2	43*	-3
O=C(Nc1ccccc1)N1C[C@@H]2[C@H](c3ccccc31)[C@@H](CO)N2C(=O)c1cccnc1	-12	4	2	-1	8
CO[C@@H]1CC[C@@H]2CCOc3c(C#N)cccc3C(=O)N(C)C[C@@H](c3ccccc3)CC(=O)N(C)C[C@@H]1O2	-4	2	1	0	-2
O=C(O)c1cc2nc3c(c(C(F)(F)F)n2n1)CCCC3	-2	-19	-1	43*	5
COc1ccc(S(=O)(=O)Nc2ccc3c(c2)C(=O)N([C@@H](C)CO)C[C@H](C)[C@H](CN(C)C(=O)c2ccccc2)OCCCC[C@H](C)O3)cc1	1	-10	1	-1	-4
C[C@@H]1CCCCO[C@@H](CN(C)C(=O)c2ccccc2)[C@H](C)CN([C@H](C)CO)C(=O)c2cc(NS(=O)(=O)c3ccc(F)cc3)ccc2O1	1	-9	-4	-1	22*
O=C(C[C@H]1CC[C@@H](NC(=O)C2CCC2)[C@H](CO)O1)NC1CCC1	-3	-8	-1	0	18
COC(=O)[C@@]1(CCS(=O)(=O)c2ccccc2)COC(c2ccc(OCCCO)cc2)=N1	-28	1	3	0	-14
COc1ccc(C(=O)/C=C/C(=O)N(CC(=O)NC2CCCCC2)Cc2ccccc2)c(O)c1	-2	-14	nt	0	3
O=C(NCC[C@@H]1CC[C@H](NC(=O)C2CCCCC2)[C@H](CO)O1)c1cc(Cl)cc(Cl)c1	-1	10	0	1	3
Cc1cccc(-c2ccc([C@@H]3[C@H](CO)N4CCCCN(C(=O)c5ccncc5)C[C@@H]34)cc2)c1	nt	-1	nt	0	18
O=C(CN1CCOCC1)N[C@H]1CC[C@@H](CCNC(=O)C2CCCC2)O[C@@H]1CO	2	-5	-2	0	-4

Source: PubChem BioAssay
